Structures are written as SMILES. The panel holds about 83,000 compounds, 20% with a hit somewhere; the sample as a whole holds those more often.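 For each line, cells grew in 96-well plates with the test compound present at a single concentration for 48 hours.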 Calls of active or inactive are those of the source. How the source made its calls: active means growth percent below 10; inactive means the rest.

The subject of this assay is MDA-MB-468 breast. In words: NCI-60 one-dose screen, 48 h (100 = growth as untreated, 0 = no growth, -100 = all killed). The conditions noted are these: 10 µM unless noted.
Regarding `CCOc1ccc(-c2cc(C3(S(=O)(=O)c4ccc(C)cc4)CC=CC3)on2)cc1`, the growth was 72% (inactive). For the compound `CCOC(=O)c1cc2cccc(OC)c2oc1=O`, the growth is 108% (inactive). For `O=S(=O)(Nc1ccc(-n2cnc3cc(-c4ccc(O)cc4)ccc32)cc1)C1CC1`, the growth is 111% (inactive).

(Values after PubChem BioAssay (NCI).)
